SMILES strings stand for the structures. Several values for one entry are separate records, joined by “and”; a condition that tells them apart may be missing. Identical values can stand only once. Results filed as inconclusive are left out. Where a structure was tested more than once in an assay, its records may differ in their call. Activity calls are given as the source filed them. Unless noted, calls come from the whole dose curve; as a rule, active = well fitted curve in the direction sought with a large enough effect in the repeat runs; inconclusive = weak or mixed curves; inactive = no such curve, though single readings can be large; an effect the other way counts as inactive or inconclusive.

Experiment [1] in a line: qHTS assay to identify small molecule antagonists of the glucocorticoid receptor (GR) signaling pathway - cell viability counter screen (AID 720693). Note: nearly all actives have a fitted effect of over 55% in size. For orientation: In qHTS, concentration-response curves come from the screen itself.
Experiment [2] is described as follows: qHTS assay for identifying genotoxic compounds that show differential cytotoxicity against isogenic chicken DT40 cell lines with known DNA damage response pathways - wild type cell line (AID 743012). Note: nearly all actives have a fitted effect of over 60% in size. Note: potency is the fitted concentration of half-maximal effect. In short, it runs like this:
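Quantitative HTS on parental DT40 cells: 40 h compound treatment at 37 C/5% CO2, with viability then determined by CellTiter-Glo luminescence. Values serve as the DNA repair-proficient reference for differential cytotoxicity.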

Experiment [3] is described as follows: qHTS assay for identifying genotoxic compounds that show differential cytotoxicity against isogenic chicken DT40 cell lines with known DNA damage response pathways - Rev3 mutant cell line (AID 743014). Note: nearly all actives have a fitted effect of over 55% in size. Note: potency is the fitted concentration of half-maximal effect.
Experiment [4] is described as follows: qHTS assay for identifying genotoxic compounds that show differential cytotoxicity against isogenic chicken DT40 cell lines with known DNA damage response pathways - Rad54/Ku70 mutant cell line (AID 743015). Note: nearly all actives have a fitted effect of over 60% in size. Note: potency is the fitted concentration of half-maximal effect.
Experiment [5] in a line: qHTS assay to identify small molecule antagonists of the androgen receptor (AR) signaling pathway - cell viability counter screen (AID 743033; note: nearly all actives have a fitted effect of over 45% in size).
Experiment [6] is described as follows: qHTS assay to identify small molecule antagonists of the androgen receptor (AR) signaling pathway using the MDA cell line - cell viability counter screen (AID 743041; note: nearly all actives have a fitted effect of over 45% in size). In short, it runs like this:
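MDA-kb2 AR-luc cells (MMTV-luciferase, AR/GR responsive) treated with compounds plus R1881 agonist for 16 h at 37C. CellTiter-Fluor added at 15.5 h; fluorescence read after 30 min in the same wells.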

Experiment [7] can be described thus: qHTS assay to identify small molecule antagonists of the estrogen receptor alpha (ER-alpha) signaling pathway - cell viability counter screen (AID 743074; calls by dose curve;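 note: HEK293 cells carrying ER-alpha-UAS-bla reporter stimulated with 17beta-estradiol; nearly all actives have a fitted effect of over 45% in size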).
The nature of experiment [8]: qHTS assay to identify small molecule antagonists of the estrogen receptor alpha (ER-alpha) signaling pathway using the BG1 cell line - cell viability counter screen (AID 743081).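 Note: compound given together with 17beta-estradiol as the ER stimulus; series mostly up to about 70 µM; nearly all actives have a fitted effect of over 45% in size.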
Experiment [9] addresses Aromatase (Homo sapiens) (UniProt P11511). As to the kind of experiment: qHTS assay to identify aromatase inhibitors (AID 743083). Note: series mostly up to about 70 µM; nearly all actives have a fitted effect of over 55% in size.
Experiment [10] in a line: qHTS assay to identify small molecule antagonists of the thyroid receptor (TR) signaling pathway - cell viability counter screen (AID 743064). Note: nearly all actives have a fitted effect of over 50% in size. In short, it runs like this:
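In-well cytotoxicity read by CellTiter-Fluor (30 min, 37 C) following 23.5 h exposure of GH3 cells bearing a TRE-luciferase sensor. Compounds were added alongside 1 nM (final) T3 to drive TR transactivation.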

Experiment [11] can be described thus: qHTS assay to identify small molecule antagonists of the thyroid receptor (TR) signaling pathway (AID 743065). Note: series mostly up to about 70 µM; nearly all actives have a fitted effect of over 55% in size. The essentials:
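GH3.TRE-Luc rat pituitary cells (two TREs driving luciferase) were dosed with compound, then stimulated with 1 nM T3 (final) for 23.5 h at 37 C. ONE-Glo luminescence was the read-out, with CellTiter-Fluor fluorescence as the cytotoxicity counter-screen.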

The test system of experiment [12] is thyroid hormone receptor (rat, GH3 cells). Kind of experiment: qHTS assay to identify small molecule agonists of the thyroid receptor (TR) signaling pathway (AID 743066; calls by dose curve).
Experiment [13] deals with Estrogen receptor (Homo sapiens) (UniProt P03372). As to the kind of experiment: qHTS assay to identify small molecule antagonists of the estrogen receptor alpha (ER-alpha) signaling pathway (AID 743069; active = well fitted curve in the direction sought with a large enough effect in the signal ratio in the repeat runs, not every such curve was filed as active; the % refers to the signal ratio). In short, it runs like this: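 HEK293 ER-alpha-UAS-bla GripTite cells, held overnight in 2% charcoal-stripped FBS, 5,000 cells/well, preincubated 4 h, then compound plus 17beta-estradiol for 18 h at 37C. Beta-lactamase read by LiveBLAzer B/G FRET substrate, 2 h at room temperature.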
Estrogen receptor (Homo sapiens), sequence (P03372 whole entry, looked up): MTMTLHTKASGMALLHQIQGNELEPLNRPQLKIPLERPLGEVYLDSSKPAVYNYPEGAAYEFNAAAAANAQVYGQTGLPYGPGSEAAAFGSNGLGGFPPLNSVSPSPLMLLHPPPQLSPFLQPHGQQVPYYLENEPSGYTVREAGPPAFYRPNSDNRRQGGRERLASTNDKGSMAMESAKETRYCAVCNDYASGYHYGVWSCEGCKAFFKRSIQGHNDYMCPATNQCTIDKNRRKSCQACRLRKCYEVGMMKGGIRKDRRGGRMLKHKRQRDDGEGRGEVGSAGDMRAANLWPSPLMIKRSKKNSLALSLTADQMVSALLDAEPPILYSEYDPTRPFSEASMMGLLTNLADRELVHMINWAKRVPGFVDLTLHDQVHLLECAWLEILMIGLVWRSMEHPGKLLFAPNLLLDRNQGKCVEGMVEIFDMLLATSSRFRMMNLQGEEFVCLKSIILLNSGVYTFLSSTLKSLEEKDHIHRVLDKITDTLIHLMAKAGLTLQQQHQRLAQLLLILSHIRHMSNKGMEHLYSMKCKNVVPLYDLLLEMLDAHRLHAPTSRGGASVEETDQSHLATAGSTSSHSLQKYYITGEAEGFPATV

For experiment [14] the target is unchanged. As to the kind of experiment: qHTS assay to identify small molecule agonists of the estrogen receptor alpha (ER-alpha) signaling pathway (AID 743075; calls by dose curve).
A short description of experiment [15]: qHTS assay to identify small molecule antagonists of the estrogen receptor alpha (ER-alpha) signaling pathway using the BG1 cell line (AID 743080; calls by dose curve;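 note: BG1 cells stimulated with 17beta-estradiol alongside compound; nearly all actives have a fitted effect of over 25% in size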; note: potency is the fitted concentration of half-maximal effect). In short, it runs like this: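 Luciferase inhibition measured with ONE-Glo after 30 min at RT in BG1Luc4E2 cells given test compounds and 17beta-estradiol for 21.5 h at 37 C; CellTiter-Fluor viability read in the same wells beforehand.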

For experiment [16], the target named is Estrogen receptor (Homo sapiens) (UniProt P03372). Kind of experiment: qHTS assay to identify small molecule agonists of the estrogen receptor alpha (ER-alpha) signaling pathway using the BG1 cell line (AID 743079). Note: nearly all actives have a fitted effect of over 20% in size.

Aromatase (Homo sapiens), sequence (P11511 whole entry, looked up): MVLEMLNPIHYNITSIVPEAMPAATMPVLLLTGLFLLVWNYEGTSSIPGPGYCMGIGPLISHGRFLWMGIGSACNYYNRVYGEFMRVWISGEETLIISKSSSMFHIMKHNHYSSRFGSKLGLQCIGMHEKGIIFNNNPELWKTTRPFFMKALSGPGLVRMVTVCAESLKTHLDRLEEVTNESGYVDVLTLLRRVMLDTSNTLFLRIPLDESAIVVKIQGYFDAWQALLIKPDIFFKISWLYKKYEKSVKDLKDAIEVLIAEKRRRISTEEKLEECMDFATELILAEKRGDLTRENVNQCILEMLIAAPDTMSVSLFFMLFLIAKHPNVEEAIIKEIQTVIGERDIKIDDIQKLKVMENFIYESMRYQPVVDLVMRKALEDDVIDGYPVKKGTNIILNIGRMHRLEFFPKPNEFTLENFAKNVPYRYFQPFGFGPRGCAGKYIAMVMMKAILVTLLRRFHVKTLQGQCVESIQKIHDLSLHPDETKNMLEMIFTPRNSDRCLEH

For `CC1OC(C)OC(C)O1` (stereo not drawn), the result in experiment [1], in [5], in [6] and in [8] was inactive. Further, the Potency entry in [2], in experiment [3], in experiment [4], in [7] and in [9] was “inactive” throughout.
For `CC(NC(C)(C)C)C(=O)c1cccc(Cl)c1` (stereo not drawn), the call in experiment [1], in experiment [5], in experiment [6], in experiment [12] and in experiment [8] was inactive. For the same compound, the Potency entry in experiment [2], in [4], in [10], in experiment [11], in experiment [7] and in experiment [9] was “inactive” each time. Also, in experiment [3], the Potency result was “inactive and 23 µM (active)”.
Turning to `OCCN(CCO)CCO`, the call in experiment [1], in [5], in experiment [6], in experiment [12] and in experiment [8] was inactive. Further, the Potency entry in experiment [2], in experiment [3], in experiment [4], in [10], in [11] and in experiment [7] was “inactive” each time.
Regarding `CCN(CC)CCO`, the compound was called inactive in experiment [1], in experiment [5], in [6], in experiment [12] and in [8]. The Potency entry in [2], in experiment [3], in experiment [4], in experiment [10], in experiment [11] and in experiment [7] was “inactive” each time. Besides, the Potency entry in [9] is “inactive”.
On to `CC(C)C#N`, for which the result in experiment [1], in [5], in experiment [6], in experiment [12] and in [8] was inactive. Further, the Potency entry in [2], in experiment [3], in experiment [4], in [10], in [11] and in experiment [7] was “inactive” each time. Also, the Potency result in experiment [9] was “inactive”.
On to `O=S(=O)(c1ccc(Cl)cc1)c1cc(Cl)c(Cl)cc1Cl`, for which the result in experiment [1], in [5], in experiment [6], in [12] and in experiment [8] was inactive. Moreover, the Potency entry in [2] is “inactive and 48.6 µM (active)”; in experiment [3], “inactive and 61.1 µM (active)”; in experiment [4], “inactive and 54.5 µM (active)”; in [15] it was 48.6 µM (active). Also, the Potency entry in experiment [10], in [11], in experiment [13], in experiment [7], in experiment [14] and in [9] was “inactive” each time.
`O=c1n(Cl)c(=O)n(Cl)c(=O)n1Cl`: the call in [1], in experiment [5], in experiment [6], in experiment [12] and in [8] was inactive. In addition, the Potency result in experiment [3], in [4], in [10], in experiment [11], in experiment [13] and in experiment [7] was “inactive” each time. The Potency entry in experiment [14], in experiment [16], in experiment [15] and in [9] was “inactive” in each case.
On to `CN(C)[C@@H]1C(=O)C(C(N)=O)=C(O)[C@@]2(O)C(=O)C3=C(O)c4c(O)cccc4[C@@](C)(O)[C@H]3C[C@@H]12`, for which the outcome in [1], in experiment [5], in experiment [6], in experiment [12] and in experiment [8] was inactive. The Potency entry in experiment [2], in experiment [3], in experiment [4], in experiment [10], in [11] and in experiment [7] was “inactive” in each case. The Potency result in experiment [9] was “inactive”.
Consider `COc1ccc2c3c1O[C@H]1[C@@H](O)C=C[C@H]4[C@@H](C2)N(C)CC[C@@]341`, for which the outcome in experiment [1], in [5], in [6], in experiment [12] and in [8] was inactive. For the same compound, the Potency entry in [2], in [3], in [4], in [10], in [13] and in experiment [7] was “inactive” in each case. In addition, the Potency result in experiment [14], in [16], in [15] and in experiment [9] was “inactive” in each case.
In the case of `CCC[CH2][Sn]([Cl])([Cl])[Cl]`, the outcome in experiment [1], in experiment [5], in experiment [6], in experiment [12] and in experiment [8] was inactive. Also, the Potency result in experiment [3], in [4], in experiment [10], in [11], in experiment [13] and in experiment [7] was “inactive” in each case. In addition, the Potency result in experiment [14], in [16], in [15] and in experiment [9] was “inactive” throughout.

Source of the values: PubChem BioAssay (Tox21).
